This is a sample that favours compounds with a hit; in the whole collection about 1.4% have one here.
PglD inh = C. jejuni PglD acetyltransferase inhibitors, primary screen, biochemical, DTNB colorimetric, single point. purified PglD enzyme, DTNB colorimetric CoA detection. inhibition, % at 12.5 µM. 360,000 compounds, 0.098% hits. AID 602405, 2012; in the data active means inhibition above about 16%, passing the limit was not always enough
Statin myotox sup = suppressors of statin myotoxicity in C2C12 myotubes, primary screen, cell-based, single point, plate reader; C2C12 myotubes + simvastatin, ATP luminescence, 48 h; scaled: DMSO 0, geranylgeraniol control 100; rescue of ATP level, % at 7.49 µM; 330,000 compounds, 0.78% hits; AID 602340, 2012;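 active means mean ATP rescue above about 67%, or every replicate alone reaching that limit, limit read from the data, passing the limit was not always enough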;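 further: myotubes were challenged with 10 µM simvastatin during compound exposure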
ARNT TACC3 PPI = disruptors of ARNT/TACC3 protein interaction, primary screen, biochemical, AlphaScreen, single concentration; AlphaScreen His-ARNT PAS-B/GST-TACC3 binding, luminescence; TACC3 fragment carries E629A point mutation; inhibition, % at 9.99 µM; 390,000 compounds, 0.66% hits;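 active means mean inhibition of replicates at least 50% and at least half of replicates each reaching 50%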
CFTR F508del cor = F508del CFTR correction, initial screen, CFBE line, single point. CFBE cells, YFP halide quenching; stimulated with forskolin plus potentiator P3; % fluorescence drop versus neutral controls. activity (quench increase), % at 7.58 µM. 350,000 compounds, 0.36% hits. AID 720511, 2013;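 active means mean added fluorescence quench of at least 8% versus neutral control, with both replicates also reaching 8%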;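 further: cells transiently co-express mutant CFTR-F508del with the halide-sensitive YFP; corrector assay measuring rescue of mutant channel to the surface after 24 h compound exposure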
Numbers stand for hits; 0 = inactive; - = no result shown.

SMILES	PglD inh	Statin myotox sup	ARNT TACC3 PPI	CFTR F508del cor
O=C(Nc1ccccc1)c1ccccc1NC(=O)C1CCCCC1	0	0	0	-
COc1cc(SC)ccc1C(=O)N1CCN(c2ccccc2OC)CC1	0	0	0	14.5
Cc1sc2ncnc(N/N=C/c3ccc(O)cc3)c2c1C	0	0	0	0
O=C(Nc1ccc(F)cc1)N[C@H]1C=C[C@H](CC(=O)N2CCOCC2)O[C@@H]1CO	0	0	0	0
Cc1ccc(S(=O)(=O)Cn2nnnc2C(c2ccccc2)N2CCN(c3ncccn3)CC2)cc1 (configuration not stated)	0	0	0	-
O=C(C[C@@H]1CC[C@@H]2[C@H](COC[C@@H](O)CN2Cc2ccc3c(c2)OCO3)O1)Nc1ccc(-c2ccccc2)cc1	0	0	0	0
COc1cc(/C=N/NC(=O)c2cccc(N3CCCC3=O)c2)ccc1O	0	0	0	0
Cc1ccc(-c2cc(C(F)F)n3ncc(C(=O)Nc4c(C)nn(Cc5ccccc5Cl)c4C)c3n2)cc1	0	79.8	0	-
C[C@@H]1CN([C@H](C)CO)C(=O)Cc2cc(NS(=O)(=O)c3cn(C)cn3)ccc2O[C@H]1CN(C)Cc1ccc2c(c1)OCO2	0	0	0	0
O=C(C[C@H]1CC[C@@H](NS(=O)(=O)c2ccccc2)[C@H](CO)O1)NCCN1CCCCC1	0	0	0	0
c1cc2cc(-c3c(-c4ccc5c(c4)OCO5)noc3-c3ccsc3)ccc2[nH]1	0	126	-	0
CC(=O)N1CCc2cc(S(=O)(=O)N3c4ccccc4CC3C)ccc21 (configuration not stated)	0	0	0	10.3
O=[N+]([O-])c1ccc(N2CCCCC2)s1	0	125	-	0
COc1ccc(NC(=O)Nc2ccc3c(c2)CC(=O)N([C@@H](C)CO)C[C@@H](C)[C@@H](CN(C)C(=O)Nc2cccc4ccccc24)O3)cc1	0	0	0	0
C[C@@H]1CCCCO[C@H](CN(C)C(=O)C2CCCCC2)[C@H](C)CN([C@@H](C)CO)C(=O)c2cc(NS(=O)(=O)c3cccs3)ccc2O1	0	-	-	0
O=C(O)c1ccc(NC2=C/C(=N/S(=O)(=O)c3cccs3)c3ccccc3C2=O)cc1	0	0	-	0
O=C(Cc1cn2ccsc2n1)Nc1ccccc1Oc1ccccc1	-	101	0	-
CC#CCOCC1CNC(=O)O1 (configuration not stated)	0	0	-	18
O=C1C(=Cc2ccncc2)CCCc2ccccc21	0	0	-	0
CNC[C@@H]1Oc2ccc(NS(=O)(=O)c3ccc(C)cc3)cc2CC(=O)N([C@H](C)CO)C[C@H]1C	0	0	0	0
OCCNc1cc(-n2nc(-c3ccccc3)cc2-c2ccccc2)ncn1	0	113.8	0	-
CC(C)NC(=O)N1CC2(C1)[C@@H](c1ccccc1)[C@@H](CO)N2CCC(F)(F)F	-	-	-	0
C=CCOc1ccc(/C(CC)=N/O)cc1OC	0	117	0	-
O=C(NCc1ccco1)C(c1ccc(F)cc1)N(Cc1cccnc1)C(=O)Cn1nnc2ccccc21 (configuration not stated)	0	102	0	-
C[C@@H]1CN([C@H](C)CO)C(=O)c2cc(NC(=O)Nc3cccc4ccccc34)ccc2O[C@@H]1CN(C)Cc1ccc(C(=O)Nc2ccccc2N)cc1	0	149	0	0
SMILES	PglD inh	Statin myotox sup	ARNT TACC3 PPI	CFTR F508del cor
O=C(CC1CC1)Nc1ccc2c(c1)[C@@H]1C[C@@H](CC(=O)N3CCc4ccccc4C3)O[C@@H](CO)[C@@H]1O2	0	0	0	0
O=C(CCC(=O)N1CCN(S(=O)(=O)c2ccc(Cl)cc2)CC1)Nc1cccc(Br)c1	0	71.7	0	0
CCN(CC)c1ccc(/C=N/NC(=O)Cc2cccs2)c(O)c1	0	-	32	-
CCOC(=O)CN1C(=O)S/C(=C/c2ccc(OC)c([N+](=O)[O-])c2)C1=O	0	113	-	-
O=S(=O)(c1ccc(F)cc1)N1CC[C@@H]2[C@@H](CO)Nc3ccc(-c4ccc(F)cc4)cc3[C@@H]21	0	0	0	15.9
COc1ccc(S(=O)(=O)N2CCN(CCOc3ccc(Br)cc3)CC2)cc1OC	0	0	0	0
C[C@@H]1CN([C@H](C)CO)C(=O)c2cc(C#CC3CC3)cnc2O[C@H]1CN(C)S(=O)(=O)c1cccc(F)c1	0	0	0	0
COc1ccc(S(=O)(=O)Nc2ccc3c(c2)C(=O)N([C@H](C)CO)C[C@@H](C)[C@H](CN(C)Cc2ccc4c(c2)OCO4)OCCCC[C@H](C)O3)cc1	0	0	0	0
COCCCNC(=S)NNC(=O)c1csc(C)n1	-	0	56.6	0
COCc1cn(CC[C@H]2CC[C@H](NC(=O)c3ccccc3)[C@@H](CO)O2)nn1	0	0	0	0
OCCN(Cc1ccccc1)Cc1ncccc1O	0	0	24	0
C[C@H](CO)N1C[C@H](C)[C@H](CN(C)C(=O)C2CCCCC2)OCCCC[C@H](C)Oc2ccc(NC(=O)Nc3cccc4ccccc34)cc2C1=O	0	-	0	0
C[C@@H]1CN([C@@H](C)CO)C(=O)Cc2cc(NC(=O)Nc3cccc4ccccc34)ccc2O[C@@H]1CN(C)Cc1ccccc1	0	0	0	0
COc1ccc(S(=O)(=O)Nc2cc(C(=O)NCCCOC(C)C)ccc2N2CCOCC2)cc1	-	-	0	0
O=S(=O)(c1ccc(Br)cc1)c1nc(-c2ccco2)oc1NCCCn1ccnc1	-	0	64	0
CCN1CCN(c2nc3sc4c(c3c3ncnn23)CC(C)CC4)CC1 (configuration not stated)	0	126.2	0	-
Cc1nc(N2CCN(c3ccccc3)CC2)[nH]c(=O)c1CCC(C)C	0	86	0	0
COc1ccc(NC(=O)N2C[C@@H](O)COC[C@H]3O[C@H](CC(=O)N4CCN(C)CC4)CC[C@@H]32)cc1	0	0	0	0
O=C(c1ccc2ccccc2c1)N1CCN(Cc2ccccc2)CC1	0	0	0	11
O=c1[nH]c(=S)[nH]c2nc(-c3ccccc3)cnc12	-	-	0	0
CNC(=O)c1cc(OCC(F)(F)F)ccc1OCC(F)(F)F	-	-	0	0
O=C(C[C@H]1CC[C@H](NS(=O)(=O)c2ccc(F)cc2)[C@@H](CO)O1)NC1CCC1	0	0	0	0
CC(=O)NC[C@@H]1[C@@H](c2ccc(-c3cccc(F)c3)cc2)[C@H](CO)N1C(C)=O	0	0	0	0
CC(=O)NC(c1ccccc1)c1cc(Cl)c2cccnc2c1O (configuration not stated)	0	0	0	0

Screens as filed in PubChem.
